Assay results taken from PubChem BioAssay (NCATS).
“And” between values parts separate entries of the source, which are not always exact repeats. Equal entries are not always repeated. Results filed as inconclusive are left out. Entries that show only a call come without a potency. Unmarked numbers belong to inactive results. The source made the active and inactive calls. Calls follow the shape of the dose curve; as a rule, active = well fitted curve in the direction sought with a large enough effect; inconclusive = small, poorly fitted or top-dose-only effect, or another doubt; inactive = no such curve, though single readings can be large; an effect the other way counts as inactive or inconclusive.

Assays:
[1] = tested on: WaGa; assay: qHTS assay to identify novel small-molecules to repurpose for Merkel cell carcinoma treatment (AID 1296009); conditions: MCC and control cell lines, CellTiter-Glo viability, 72 h; series mostly up to 46 µM; also: nearly all actives have a fitted effect of over 60% in size
How it was run: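 72 hr, 37 degree celsius; NPC 8-pt / MIPE 11-pt dose response; compound pinned in DMSO; CellTiter-Glo, 10 min RT, luminescence; normalized to no-cell and DMSO controls.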

[2] = tested on: C33A; assay: Primary qHTS to identify gynecologic anti-cancer compounds using libraries of approved drugs and bioactive compounds (AID 1345084); conditions: Gynecologic cancer cell panel viability, ATPlite luminescence, 48 h; series mostly up to 57.5 µM; also: nearly all actives have a fitted effect of over 55% in size; also: potency is read from the fitted curve at half-maximal effect
How it was run: (§1)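 Measured: luminescence after ATPlite addition (15 min, RT). Exposure: 48 h, 37 C, 5% CO2.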

[3] = tested on: CAOV3; assay: as above; conditions: Gynecologic cancer cell panel viability, ATPlite luminescence, 48 h; series mostly up to 57.5 µM
How it was run: as §1

[4] = tested on: CASKI; assay: as above; conditions: Gynecologic cancer cell panel viability, ATPlite luminescence, 48 h; series mostly up to 57.5 µM
How it was run: as §1

[5] = tested on: Es-2; assay: as above; conditions: Gynecologic cancer cell panel viability, ATPlite luminescence, 48 h; series mostly up to 57.5 µM
How it was run: as §1

[6] = tested on: HeLa; assay: as above; conditions: Gynecologic cancer cell panel viability, ATPlite luminescence, 48 h; series mostly up to 57.5 µM
How it was run: as §1

[7] = tested on: Hek293T; assay: as above; conditions: Gynecologic cancer cell panel viability, ATPlite luminescence, 48 h, control line for the selectivity index; series mostly up to 57.5 µM
How it was run: as §1

[8] = tested on: JEG-3; assay: as above; conditions: Gynecologic cancer cell panel viability, ATPlite luminescence, 48 h; series mostly up to 57.5 µM
How it was run: as §1

[9] = tested on: OV90; assay: as above; conditions: Gynecologic cancer cell panel viability, ATPlite luminescence, 48 h; series mostly up to 57.5 µM
How it was run: as §1

[10] = tested on: PA-1; assay: as above; conditions: Gynecologic cancer cell panel viability, ATPlite luminescence, 48 h; series mostly up to 57.5 µM
How it was run: as §1

[11] = tested on: Tov-21-G; assay: as above; conditions: Gynecologic cancer cell panel viability, ATPlite luminescence, 48 h; series mostly up to 57.5 µM
How it was run: as §1

[12] = tested on: Tov112D; assay: as above; conditions: Gynecologic cancer cell panel viability, ATPlite luminescence, 48 h; series mostly up to 57.5 µM
How it was run: as §1

[13] = Drug repurposing screens with cells derived from glioblastoma tumor samples (AID 1345199); conditions: GBM patient neurospheres viability, ATP luminescence, 48 h; also: nearly all actives have a fitted effect of over 40% in size; also: potency is read from the fitted curve at half-maximal effect
How it was run: (§2)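 Four patient lines of CD133+ GBM neurospheres were screened at several concentrations; hits were retested in those lines plus three slower-growing GBM lines, using 48-hour treatment and ATP-based viability.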

[14] = tested on: astro; assay: as above; conditions: viability, ATP luminescence, 48 h; series mostly up to 45.9 µM
How it was run: as §2

[15] = tested on: SKOV3; assay: Primary qHTS to identify gynecologic anti-cancer compounds using libraries of approved drugs and bioactive compounds (AID 1345084); conditions: Gynecologic cancer cell panel viability, ATPlite luminescence, 48 h; series mostly up to 57.5 µM; also: nearly all actives have a fitted effect of over 55% in size; also: potency is read from the fitted curve at half-maximal effect
How it was run: as §1

[16] = at 20 µM (top of the series), tumour line C
[17] = at 21.2 µM (top of the series), tumour line B
[18] = at 21.2 µM (top of the series), tumour line D
[19] = at 21.3 µM (top of the series), tumour line A
[20] = at 45.9 µM (top of the series), tumour line B
[21] = at 45.9 µM (top of the series), tumour line D
[22] = at 46 µM (top of the series), tumour line A
[23] = at 46.1 µM (top of the series), tumour line C

CN(N=O)C(=O)N[C@@H]1[C@@H](O)[C@H](O)[C@@H](CO)O[C@@H]1O
Potency [1]: inactive
Potency [2]: inactive
Potency [3]: inactive
Potency [4]: inactive
Potency [5]: inactive
Potency [6]: inactive
Potency [7]: inactive
Potency [8]: inactive
Potency [9]: inactive
Potency [10]: inactive
Potency [11]: inactive
Potency [12]: inactive
activity, negative = cell killing [13, 16]: -1.98%
activity, negative = cell killing [13, 17]: -12%
activity, negative = cell killing [13, 18]: 1.48%
activity, negative = cell killing [13, 19]: -15.9%
Potency [14]: inactive

Nc1cc(=O)[nH]c(N)n1
Potency [1]: inactive
Potency [2]: inactive
Potency [3]: inactive
Potency [5]: inactive
Potency [6]: inactive
Potency [7]: inactive
Potency [8]: inactive
Potency [9]: inactive
Potency [15]: inactive
Potency [11]: inactive
Potency [12]: inactive
activity, negative = cell killing [13, 20]: 1%
activity, negative = cell killing [13, 21]: -2.29%
activity, negative = cell killing [13, 22]: -24.4%
activity, negative = cell killing [13, 23]: 6.18%
Potency [14]: inactive

NS(=O)(=O)c1cc2c(cc1C(F)(F)F)NC(Cc1ccccc1)NS2(=O)=O (stereo not drawn)
Potency [1]: inactive
Potency [2]: inactive
Potency [3]: inactive
Potency [4]: inactive
Potency [5]: inactive
Potency [6]: inactive
Potency [7]: inactive
Potency [8]: inactive
Potency [10]: inactive
Potency [15]: inactive
Potency [11]: inactive
Potency [12]: inactive
activity, negative = cell killing [13, 16]: -4.97%
activity, negative = cell killing [13, 17]: -2.05%
activity, negative = cell killing [13, 18]: -0.808%
activity, negative = cell killing [13, 19]: -15.9%
Potency [14]: inactive

N[C@H]1C(O)O[C@H](CO)[C@@H](O)[C@@H]1O (stereo partly drawn)
Potency [1]: inactive
Potency [2]: inactive
Potency [3]: inactive
Potency [4]: inactive
Potency [5]: inactive
Potency [6]: inactive
Potency [7]: inactive
Potency [8]: inactive
Potency [9]: inactive
Potency [10]: inactive
Potency [15]: inactive
Potency [11]: inactive
Potency [12]: inactive
Potency [14]: inactive

O=c1cc[nH]c(=O)[nH]1
Potency [1]: inactive
Potency [2]: inactive
Potency [3]: inactive
Potency [4]: inactive
Potency [5]: inactive
Potency [6]: inactive
Potency [7]: inactive
Potency [8]: inactive
Potency [9]: inactive
Potency [10]: inactive
Potency [15]: inactive
Potency [11]: inactive
Potency [12]: inactive
Potency [14]: inactive

OCc1cc(C(O)CNCCCCCCOCCCCc2ccccc2)ccc1O (stereo not drawn)
Potency [1]: inactive
Potency [2]: inactive
Potency [3]: 22.4 µM (active)
Potency [4]: inactive
Potency [5]: inactive
Potency [6]: inactive
Potency [8]: inactive
Potency [11]: inactive
Potency [12]: inactive
activity, negative = cell killing [13, 23]: 2.29%
Potency ([13]; tumour line A): 7.08 µM (active)
Potency ([13]; tumour line B): 20 µM (active)
Potency ([13]; tumour line D): 20 µM (active)
Potency [14]: 11.2 µM (active)

CCOC(CN1CCN(CC(C)C(=O)c2ccccc2)CC1)c1ccccc1 (stereo not drawn)
Potency [1]: inactive
Potency [2]: inactive
Potency [3]: inactive
Potency [4]: inactive
Potency [5]: inactive
Potency [6]: inactive
Potency [7]: inactive
Potency [8]: inactive
Potency [9]: inactive
Potency [10]: inactive
Potency [15]: inactive
Potency [11]: inactive
Potency [12]: inactive
Potency [14]: inactive

Oc1cn2c(n1)Nc1ccc(Cl)c(Cl)c1C2
Potency [1]: inactive
Potency [2]: inactive
Potency [3]: inactive
Potency [4]: inactive
Potency [5]: inactive
Potency [8]: inactive
Potency [9]: inactive
Potency [10]: 0.355 µM (active)
Potency [15]: inactive
Potency [11]: inactive
Potency [12]: inactive
activity, negative = cell killing [13, 21]: -7.52%
activity, negative = cell killing [13, 23]: -8.47% and 1.08%
Potency [14]: inactive

CS(=O)(=O)c1ccc([C@@H](O)[C@@H](CF)NC(=O)C(Cl)Cl)cc1
Potency [1]: inactive
Potency [2]: inactive
Potency [3]: inactive
Potency [4]: inactive
Potency [5]: inactive
Potency [6]: inactive
Potency [7]: inactive
Potency [8]: inactive
Potency [9]: inactive
Potency [10]: inactive
Potency [15]: inactive
Potency [12]: inactive
activity, negative = cell killing [13, 16]: -23.2%
activity, negative = cell killing [13, 17]: -19.6%
activity, negative = cell killing [13, 18]: -7.33%
Potency [14]: inactive

C[C@H](NC(CCc1ccccc1)C(=O)O)C(=O)N1CCC[C@H]1C(=O)O (stereo partly drawn)
Potency [1]: inactive
Potency [2]: inactive
Potency [3]: inactive
Potency [4]: inactive
Potency [6]: inactive
Potency [7]: inactive
Potency [8]: inactive
Potency [9]: inactive
Potency [10]: inactive
Potency [15]: inactive
Potency [11]: inactive
Potency [12]: inactive
activity, negative = cell killing [13, 20]: -5.92%
activity, negative = cell killing [13, 21]: 1.9%
activity, negative = cell killing [13, 22]: -1.54%
activity, negative = cell killing [13, 23]: -2.05%
Potency [14]: inactive

C=Cc1c(C)c2cc3[nH]c(cc4nc(cc5nc(cc1[nH]2)C(C)=C5CCC(=O)O)C(CCC(=O)O)=C4C)c(C)c3C=C
Potency [1]: inactive
Potency [2]: inactive
Potency [3]: inactive
Potency [4]: inactive
Potency [5]: inactive
Potency [6]: inactive
Potency [7]: inactive
Potency [8]: inactive
Potency [9]: inactive
Potency [10]: inactive
Potency [11]: inactive
Potency [12]: inactive
activity, negative = cell killing [13, 20]: -11.3%
activity, negative = cell killing [13, 21]: -20.2%
activity, negative = cell killing [13, 22]: -14%
activity, negative = cell killing [13, 23]: -7.06%
Potency [14]: inactive

C[C@]12C[C@H](O)[C@H]3[C@@H](CCC4=CC(=O)CC[C@@]43C)[C@@H]1CC[C@@H]2C(=O)CO
Potency [1]: inactive
Potency [2]: inactive
Potency [3]: inactive
Potency [4]: inactive
Potency [5]: inactive
Potency [6]: 20 µM (active)
Potency [7]: inactive
Potency [8]: inactive
Potency [9]: inactive
Potency [10]: inactive
Potency [15]: inactive
Potency [11]: inactive
Potency [12]: inactive
activity, negative = cell killing [13, 20]: -17.6%
activity, negative = cell killing [13, 21]: -22.1%
Potency [14]: inactive

CCOc1nc2cccc(C(=O)O)c2n1Cc1ccc(-c2ccccc2-c2nn[nH]n2)cc1
Potency [1]: inactive
Potency [2]: inactive
Potency [3]: inactive
Potency [4]: inactive
Potency [5]: inactive
Potency [6]: inactive
Potency [7]: inactive
Potency [8]: inactive
Potency [9]: inactive
Potency [10]: inactive
Potency [15]: inactive
Potency [11]: inactive
Potency [12]: inactive
activity, negative = cell killing [13, 20]: 5.1%
Potency [14]: 20 µM (active)

C[C@H]1O[C@@H](n2cc(F)c(=O)[nH]c2=O)[C@H](O)[C@@H]1O
Potency [1]: inactive
Potency [2]: inactive
Potency [3]: inactive
Potency [4]: inactive
Potency [5]: inactive
Potency [6]: inactive
Potency [7]: inactive
Potency [8]: inactive
Potency [9]: inactive
Potency [10]: inactive
Potency [15]: inactive
Potency [12]: inactive
activity, negative = cell killing [13, 20]: -19.9%
activity, negative = cell killing [13, 21]: -17.4%
activity, negative = cell killing [13, 22]: -26.5%
activity, negative = cell killing [13, 23]: 3.86%
Potency [14]: inactive
